The text below walks through data of PubChem BioAssay AID1645854 (Buhrlage Lab, Dana-Farber Cancer Institute and Novartis …, 2021).

About 140 (0.3%) of roughly 47,000 compounds were called active. Cut-off read from the data, not from the text of the source: active = inhibition above about 30%; inactive = the rest. Many of the other results were omitted from the sample, so actives are more common in it than they were.

For the assay, the target named is Ubiquitin carboxyl-terminal hydrolase 7 (Homo sapiens) (UniProt Q93009). Briefly: inhibitors of human USP7 deubiquitinase (AID 1645854). The conditions noted are these: purified USP7, Ub-rhodamine cleavage fluorescence; at 20 µM; stronger effect = higher value.
Sequence of Ubiquitin carboxyl-terminal hydrolase 7 (Homo sapiens) (Q93009 whole entry, looked up): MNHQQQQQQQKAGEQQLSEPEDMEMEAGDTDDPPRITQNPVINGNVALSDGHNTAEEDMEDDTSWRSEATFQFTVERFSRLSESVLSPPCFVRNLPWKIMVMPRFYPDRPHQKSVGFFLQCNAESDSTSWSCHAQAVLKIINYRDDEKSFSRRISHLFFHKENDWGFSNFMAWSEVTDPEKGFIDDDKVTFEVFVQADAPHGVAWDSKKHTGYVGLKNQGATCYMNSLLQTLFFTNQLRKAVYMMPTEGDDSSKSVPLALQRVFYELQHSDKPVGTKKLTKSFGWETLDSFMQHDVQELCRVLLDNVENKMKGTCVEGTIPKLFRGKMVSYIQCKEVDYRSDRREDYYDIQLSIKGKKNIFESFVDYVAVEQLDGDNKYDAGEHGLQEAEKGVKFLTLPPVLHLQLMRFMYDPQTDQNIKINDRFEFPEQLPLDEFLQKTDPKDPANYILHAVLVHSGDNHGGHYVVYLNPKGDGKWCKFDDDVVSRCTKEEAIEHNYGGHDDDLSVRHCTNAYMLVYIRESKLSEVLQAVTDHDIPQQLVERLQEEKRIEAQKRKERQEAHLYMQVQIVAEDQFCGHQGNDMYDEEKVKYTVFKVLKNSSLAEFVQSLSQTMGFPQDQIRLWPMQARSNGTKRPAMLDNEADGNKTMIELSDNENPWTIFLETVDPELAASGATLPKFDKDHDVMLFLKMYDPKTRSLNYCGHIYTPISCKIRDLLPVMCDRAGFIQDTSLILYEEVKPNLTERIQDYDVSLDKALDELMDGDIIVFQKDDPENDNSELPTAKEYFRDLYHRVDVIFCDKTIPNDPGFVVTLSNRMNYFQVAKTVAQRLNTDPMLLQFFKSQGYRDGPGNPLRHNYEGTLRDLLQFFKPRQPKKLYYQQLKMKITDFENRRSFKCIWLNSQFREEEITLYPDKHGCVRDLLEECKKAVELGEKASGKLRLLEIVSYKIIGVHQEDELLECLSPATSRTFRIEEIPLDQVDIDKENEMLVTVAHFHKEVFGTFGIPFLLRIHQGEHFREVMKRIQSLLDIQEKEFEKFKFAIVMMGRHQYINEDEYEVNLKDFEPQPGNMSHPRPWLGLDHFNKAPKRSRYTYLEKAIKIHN
Consider `CC1(C)C(=O)Nc2ccc(S(=O)(=O)NCc3ccc(F)cc3)cc21`, for which the inhibition is 1.68% (inactive).

With `COc1ccccc1CNS(=O)(=O)c1ccc2c(c1)C(=O)N(C)c1ncccc1O2`, the inhibition was 1.09% (inactive). The figure for `O=C(Nc1cccc(S(=O)(=O)N2CCCCCC2)c1)c1ccc(N2CCOCC2)c([N+](=O)[O-])c1` is 8.97% (inactive); for `COc1ccc(C(=O)Nc2ccccc2N2CCOCC2)cc1S(=O)(=O)N(C)Cc1ccccc1` it is 2.61% (inactive).

In the case of `O=C(CCc1ccccc1)N1C[C@@H]2OCC(=O)N(C3CCOCC3)[C@H]2C1`, the inhibition is 10.2% (inactive). Turning to `Cc1cc(O)c2c(C)c(CC(=O)N3CCC[C@H]3C(=O)O)c(=O)oc2c1`, the inhibition was 0.928% (inactive). The value for `COc1ccc2[nH]c3c(c2c1)CCN1C(=O)CN(CCc2ccccc2)C(=O)C31C` (stereo not given) was 4.73% (inactive). Consider `CCOc1ccc(NC(=O)Cn2c(=O)n(CCC(=O)N3CCc4ccccc4C3)c(=O)c3ccccc32)cc1`, for which the inhibition is 3.17% (inactive). With `Cc1ccc(NS(=O)(=O)c2cc(-c3[nH]ncc3C(=O)N3CCCC3)oc2C)cc1F`, the inhibition is -40.8% (inactive). With `CCc1ccc(-n2c(=O)c3ccccc3n(CC(=O)NCCC3=CCCCC3)c2=O)cc1`, the inhibition was 8.71% (inactive). As for `O=C(CN(Cc1ccccc1)S(=O)(=O)c1ccccc1)N1CCCCCC1`, the inhibition is -6.83% (inactive). Consider `CCCN(C(=O)c1cccc2c1SCCC2=O)c1ccc(F)cc1`, for which the inhibition is -4.01% (inactive). On to `CCOc1ccccc1C1C2=C(CC(C)(C)CC2=O)Nc2ccccc2N1C(=O)c1ccccc1` (stereo not given), for which the inhibition is -4.8% (inactive). As for `COc1ccc(CC(=O)N2CCC3(CC2)OC(C(=O)NCC(C)C)Cn2ccnc23)cc1` (stereo not given), the inhibition is -0.841% (inactive). As for `CC(=O)N1CCCn2c(nc(CNC(=O)c3cnn(C)c3)cc2=O)C1`, the inhibition was 6.8% (inactive).

Turning to `CC(C)CN1[C@H]2CCN(C(=O)c3cccn3C)CC[C@@H]2Oc2ccccc2S1(=O)=O`, the inhibition was -3.56% (inactive). Regarding `Cc1nccn1-c1cc(N2CCCC2)nc2ccnn12`, the inhibition was -3.6% (inactive). `Cc1ccccc1CS(=O)(=O)Cc1ccc(C(=O)Nc2noc3ccccc23)o1`: the inhibition was 2.52% (inactive). Consider `CN(C)CCNC(=O)c1ccc2ccc(N(C)CC3CC3)n2c1`, for which the inhibition is -3.23% (inactive). On to `COc1c2c(cc3c1C(c1nnnn1-c1ccc(C)cc1C)N(C)CC3)OCO2` (stereo not given), for which the inhibition is 10.7% (inactive). The value for `COCCN1C(=O)Cc2c(C)nc(C3(C)CCCN(c4ccnc(C)n4)C3)nc21` (stereo not given) was -0.762% (inactive); that for `Cc1nc2nc(NCc3ccccc3)[nH]n2c(=O)c1CCC(=O)N1CCCCC1C` (stereo not given) was 2.27% (inactive); that for `COc1ccc(-c2nonc2NC(=O)Cc2ccccc2)cc1OC` was -0.82% (inactive). For the compound `CCCN1CCN(Cc2nc3nc(C)cc(N4CCCC4)n3n2)CC1`, the inhibition is 0.57% (inactive). `Cc1ccc(-c2nc(Cn3nnc(C(=O)O)c3C)c(C)o2)cc1`: the inhibition is 1.5% (inactive).

With `Cc1nc2sccn2c1CN1C[C@@H](c2ccccn2)[C@@]2(CCCCC(=O)N2)C1`, the inhibition was 5.2% (inactive). Regarding `COc1ccc(OC)c(-c2cc(C(=O)N3C[C@@H]4C[C@@]5(C)[C@H](CCC[C@@H]35)N4)[nH]n2)c1`, the inhibition is 1.2% (inactive). The figure for `Fc1ccc(-c2nn(-c3cccc(F)c3)c3c2cnc2cc4c(cc23)OCO4)cc1` is 8.85% (inactive); for `COC1=C(OC)C(=O)C(C)=C(C)C1=O` it is 3.62% (inactive); for `O=C(Cc1ccccc1)Nc1ccc(-c2nc3cnccc3o2)c(O)c1` it is 31.5% (active). For the compound `COc1ccccc1CNC(=O)c1nc(N2CCSCC2)c2cn(C)nc2n1`, the inhibition is -2.16% (inactive). For the compound `O=C(NCC1CC1)c1ccc2ccc(N3CCN(c4ncccn4)CC3)n2c1`, the inhibition was -17.3% (inactive). Consider `O=C(CN1C(=O)[C@@H]2CCCN2c2ncccc21)NCc1ccccc1F`, for which the inhibition was -0.124% (inactive). `Cc1cccc(C(C)C)c1NC(=O)c1ccc(OCc2ccccc2)cc1`: the inhibition is 0.214% (inactive). Consider `O=C(CCc1nc(-c2cccnc2)no1)Nc1cc(Cl)ccc1O`, for which the inhibition is -16.2% (inactive). The value for `O=C(NCc1cccnc1)c1cc(-c2ccncc2)n(-c2ccc(F)cc2)n1` was 0.279% (inactive); that for `COc1cc2c(cc1OC)-c1cc(NCc3ccccc3)nc(=O)n1CC2` was -10.1% (inactive). The value for `Cc1cccc(S(=O)(=O)N(CC(=O)N(C)Cc2ccccc2)Cc2ccccc2)c1` was -0.03% (inactive); that for `O=C1NC2(CCN(C(=O)Cc3ccc(F)cc3)CC2)N=C1c1ccc(Cl)cc1` was -39.3% (inactive); that for `CCOC(=O)Nc1cc(C)nn1-c1ncnc2c1cnn2-c1ccc(F)cc1` was 0.0906% (inactive). Consider `O=C(Nc1ccc(F)cc1)c1ccc(CN2CCOCC2)cc1`, for which the inhibition was 3.54% (inactive). The value for `Cn1c(CNC(=O)c2ccc(=O)[nH]c2)nc2ccccc21` was 3.71% (inactive). `CCCc1cc(=O)oc2cc(OCC(=O)NCc3ccc(OC)cc3)ccc12`: the inhibition was 1.51% (inactive). As to `Cn1c(=O)n(C2CCN(CCc3ccccc3)CC2)c2ncncc21`, the inhibition is 2.05% (inactive). For the compound `CCc1ccccc1NC(=O)COc1nsnc1N1CCOCC1`, the inhibition is -0.647% (inactive). With `Cc1cc(O)c(=O)cc2c1C[C@H]1CC(C)(C)/C=C/C[C@@]3(C)Oc4cc(=O)c(O)cc(C)c4C[C@@H]3C[C@H](O)[C@]1(C)O2`, the inhibition was 32.8% (active).

As to `COc1cc(C)c(CN2CCC3(CC2)OCCc2cnc(C)nc23)cc1C`, the inhibition is -2.12% (inactive).

Consider `Cn1c(SCc2ccc(Cl)cc2)nnc1-c1ccc2c(c1)OCCO2`, for which the inhibition is -49.5% (inactive).

In the case of `C=C1CCC2[C@](C)(CCC[C@]2(C)C(=O)OC)[C@H]1CCc1ccoc1CNCC(=O)O` (stereo not given in full), the inhibition was 1.95% (inactive). On to `CN(Cc1ccccc1)Cc1cn[nH]c1-c1ccc(Cl)cc1`, for which the inhibition is -24% (inactive). With `COc1ccccc1CN1C[C@@H]2C[C@@H](O)CN2C[C@@H]1Cc1ccccc1`, the inhibition is -13% (inactive).

Consider `O=C(C1CCNCC1)N1CCN(c2ccccc2F)CC1`, for which the inhibition was 1.05% (inactive). The figure for `Cc1cc(-c2cnc(C)nc2C2CCN(C(=O)Cc3ccccc3F)CC2)on1` is 0.853% (inactive); for `CC1(C2CCN(C(=O)NC3CCCCC3)CC2)NC(=O)NC1=O` (stereo not given) it is 2.45% (inactive); for `O=C(Nc1ccc(-c2nc3cnccc3o2)c(O)c1)c1ccc(-c2ccccc2)cc1` it is 5.05% (inactive). For `CC1CCc2nc3ccccc3c(C(=O)OCC(=O)Nc3ccc4ccccc4c3)c2C1` (stereo not given), the inhibition is -6.5% (inactive). As for `Cc1ccc(C)c(N(C)C(=O)c2cccc3c2SCCC3=O)c1`, the inhibition is -2.51% (inactive).

As to `O=C(Nc1nc2ccc(S(=O)(=O)N3CCOCC3)cc2s1)c1cc2ccccc2oc1=O`, the inhibition is 0.00877% (inactive). As to `NC(=O)c1ccccc1NC(=O)C1CN(c2nc3c(F)cccc3s2)C1`, the inhibition is -0.695% (inactive). With `C=C1CCC2[C@](C)(CCC[C@]2(C)C(=O)OC)[C@H]1CCc1ccoc1/C=C/C(=O)O` (stereo not given in full), the inhibition is 37.2% (active). The figure for `COc1ccccc1NS(=O)(=O)c1ccc2c(c1)C(=O)N(C)c1ncccc1O2` is 2.84% (inactive). In the case of `CC12CCN(CCC(F)(F)F)CCN1C(=O)N(Cc1ccccn1)C2=O` (stereo not given), the inhibition was -2.02% (inactive).

Take `CNc1nc(C2CCN(C(=O)c3ccc4c(c3)OCCO4)C2)nc2c1CN(C)CC2` (stereo not given): the inhibition was -10.6% (inactive).

`Cc1ccc(S(=O)(=O)N2CCN(C(=O)CN3CCc4ccccc43)CC2)cc1`: the inhibition is -5.22% (inactive). As for `COc1ccc(-c2nnc(-c3ccccc3)o2)cc1S(=O)(=O)N1CCc2ccccc2C1`, the inhibition was 8.25% (inactive). Consider `Cc1cc(C)nc(SCc2nnc(Nc3ccccc3)s2)n1`, for which the inhibition was 0.95% (inactive). On to `O=C(Nc1nc(-c2ccc3c(c2)CCN3C(=O)c2ccccc2F)cs1)c1cccnc1`, for which the inhibition was 26.5% (inactive). The figure for `O=C1[C@H]2Cc3c([nH]c4ccccc34)CN2C(=O)CN1CC(O)c1ccccc1` (stereo not given in full) is -145% (inactive). The figure for `O=C(C1CCC1)N1CCCC(c2nc(N3CCOCC3)ncc2-c2cccnc2)C1` (stereo not given) is 1.73% (inactive); for `Cc1ccc(-c2cn3ccn(-c4ccc(C)cc4C)c(=O)c3n2)cc1` it is 6.15% (inactive). On to `CCS(=O)(=O)c1cccc(C(=O)Nc2c(C(N)=O)oc3ccccc23)c1`, for which the inhibition was 1.8% (inactive). For `Cc1nnc(-c2cnn(C)c2N)n1CC1CCCO1` (stereo not given), the inhibition is -0.964% (inactive). The value for `CC(C)(C)c1cc(-c2ccccc2)nc(-c2ccccc2)c1` was 1.78% (inactive); that for `O=C1CCC2C(c3ccc4c(c3)OCO4)CC1N2Cc1ccccc1` (stereo not given) was -3.81% (inactive); that for `CC(Nc1nnc(Cc2ccccc2)c(=O)[nH]1)c1ccccc1` (stereo not given) was 19.7% (inactive). `COc1cccc(-n2nnc(-c3nnc(-c4ccccc4)o3)c2C)c1`: the inhibition was -29.9% (inactive). Turning to `CC(C)CCNC(=O)C(=O)c1cn(CC(=O)N2CCCC2)c2ccccc12`, the inhibition was -9.94% (inactive). For the compound `COc1cc(C(=O)N[C@@H]2C(=O)Nc3c(c(C)nn3C)[C@H]2c2cccc(Cl)c2)cc(OC)c1OC`, the inhibition is -9.37% (inactive). For `O=C(NCc1ccc2c(c1)OCO2)C1(c2ccc(Cl)cc2)CCCC1`, the inhibition was -12.3% (inactive). In the case of `CCCNC(=O)c1nc2c(o1)CN(CC1CC1)C2`, the inhibition is 0.464% (inactive). Turning to `Cc1nc(C2CCCN2C(=O)c2cccc3ncccc23)ncc1C(=O)N1CCOCC1` (stereo not given), the inhibition is 1.41% (inactive). Turning to `CC1=NOC(CNS(=O)(=O)c2cc(C)ccc2C)C1` (stereo not given), the inhibition is -0.759% (inactive). As for `Cc1cc(C)n2nc(C(=O)N3CCCC(Cc4[nH]ncc4C)C3)cc2n1` (stereo not given), the inhibition was -0.00929% (inactive).

On to `Cc1c(-c2nn3c(-c4ccco4)nnc3s2)cccc1[N+](=O)[O-]`, for which the inhibition is 35% (active). Turning to `Cc1csc(C2(NC(=O)Cc3cc(C)on3)CCCC2)n1`, the inhibition is -8.11% (inactive).
